In article PMC7862700, “An all-to-all approach to the identification of sequence-specific readers for epigenetic DNA modifications on cytosine”:

How the values were obtained:
Assay in all cases: DAPPL (digital affinity profiling via proximity ligation, sequencing); 10 mM Tris-HCl pH 7.5, 50 mM NaCl, 1 mM DTT, 4% glycerol, room temperature, 30 min; GST-TFs on glutathione beads, 16-mer random dsDNA library, 0.1% formaldehyde crosslink after washing; high values mean tight binding
Settings in all cases: protein: recombinant; tags: N-terminal GST; dsDNA, one strand shown
FEV = biological target: T1, FEV (Homo sapiens, UniProt Q99581 1-238)
T1 sequence: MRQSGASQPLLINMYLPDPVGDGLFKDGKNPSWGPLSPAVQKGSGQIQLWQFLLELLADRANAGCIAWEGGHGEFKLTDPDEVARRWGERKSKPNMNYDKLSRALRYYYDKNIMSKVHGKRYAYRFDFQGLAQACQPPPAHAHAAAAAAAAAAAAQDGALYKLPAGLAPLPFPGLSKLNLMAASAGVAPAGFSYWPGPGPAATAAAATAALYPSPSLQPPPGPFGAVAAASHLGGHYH
Procedure, shortened: (§1)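 Yeast served to express human transcription factors as GST fusions, which were then captured on glutathione beads and labelled with DNA barcodes. Pooled with a tag-only sample, they were incubated with 200 nmole of a 16-mer random double-stranded DNA library for 30 min at room temperature in Tris/NaCl/DTT/glycerol buffer, washed, crosslinked with 0.1% formaldehyde, ligated by proximity, amplified by PCR and sequenced. Dividing each hexamer's read frequency for a factor by its frequency for the tag-only sample gives the binding signal.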

ETV5 = ETV5 (Homo sapiens, UniProt P41161 1-510)
Procedure, shortened: as §1

SPIC = biological target: T2, SPIC (Homo sapiens, UniProt Q8N5J4 1-248)
T2 sequence: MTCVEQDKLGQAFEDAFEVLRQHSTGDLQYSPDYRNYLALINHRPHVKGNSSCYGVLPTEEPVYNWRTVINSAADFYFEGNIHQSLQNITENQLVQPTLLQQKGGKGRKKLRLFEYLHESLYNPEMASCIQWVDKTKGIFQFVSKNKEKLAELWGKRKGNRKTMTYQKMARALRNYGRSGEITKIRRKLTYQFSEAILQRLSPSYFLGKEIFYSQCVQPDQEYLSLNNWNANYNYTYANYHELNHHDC
Procedure, shortened: as §1

ELF4 = ELF4 (Homo sapiens, UniProt Q99607 1-663)
Procedure, shortened: as §1

ELK4 = biological target: T3, ELK4 (Homo sapiens, UniProt P28324-2 1-405)
T3 sequence: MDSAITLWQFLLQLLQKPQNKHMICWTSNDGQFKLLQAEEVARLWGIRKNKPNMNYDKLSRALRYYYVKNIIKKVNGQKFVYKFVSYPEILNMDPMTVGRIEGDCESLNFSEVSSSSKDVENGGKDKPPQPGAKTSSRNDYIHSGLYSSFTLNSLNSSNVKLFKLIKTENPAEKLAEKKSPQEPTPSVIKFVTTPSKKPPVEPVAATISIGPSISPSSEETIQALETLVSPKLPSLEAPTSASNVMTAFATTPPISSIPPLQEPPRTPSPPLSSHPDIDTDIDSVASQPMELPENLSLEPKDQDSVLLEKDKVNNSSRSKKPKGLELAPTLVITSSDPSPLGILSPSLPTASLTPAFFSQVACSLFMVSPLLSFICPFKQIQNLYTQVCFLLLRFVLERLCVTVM
Procedure, shortened: as §1

ETV2 = biological target: T4, ETV2 (Homo sapiens, UniProt O00321 1-342)
T4 sequence: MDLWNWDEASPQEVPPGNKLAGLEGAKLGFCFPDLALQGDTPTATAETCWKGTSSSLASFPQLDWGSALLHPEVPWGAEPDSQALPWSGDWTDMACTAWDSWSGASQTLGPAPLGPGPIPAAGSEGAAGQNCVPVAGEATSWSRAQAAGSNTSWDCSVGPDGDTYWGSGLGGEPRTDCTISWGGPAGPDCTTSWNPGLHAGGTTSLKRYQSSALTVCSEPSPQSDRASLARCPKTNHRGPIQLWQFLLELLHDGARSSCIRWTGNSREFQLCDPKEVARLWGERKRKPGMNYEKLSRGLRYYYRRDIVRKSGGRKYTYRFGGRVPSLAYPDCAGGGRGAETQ
Procedure, shortened: as §1

ELF3 = biological target: T5, ELF3 (Homo sapiens, UniProt P78545 1-371)
T5 sequence: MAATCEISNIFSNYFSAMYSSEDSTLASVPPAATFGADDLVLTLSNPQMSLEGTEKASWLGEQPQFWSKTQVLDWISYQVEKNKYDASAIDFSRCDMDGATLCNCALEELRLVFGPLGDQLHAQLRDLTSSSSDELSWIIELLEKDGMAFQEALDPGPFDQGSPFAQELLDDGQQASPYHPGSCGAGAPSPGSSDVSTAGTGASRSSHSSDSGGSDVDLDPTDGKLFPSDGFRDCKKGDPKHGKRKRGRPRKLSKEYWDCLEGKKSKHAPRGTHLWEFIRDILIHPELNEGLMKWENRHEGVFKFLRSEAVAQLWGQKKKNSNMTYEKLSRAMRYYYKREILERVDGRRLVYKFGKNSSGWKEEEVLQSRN
Procedure, shortened: as §1

ETV1 = ETV1 (Homo sapiens, UniProt P50549 1-477)
Procedure, shortened: as §1

ERF = biological target: T6, ERF (Homo sapiens, UniProt P50548 1-548)
T6 sequence: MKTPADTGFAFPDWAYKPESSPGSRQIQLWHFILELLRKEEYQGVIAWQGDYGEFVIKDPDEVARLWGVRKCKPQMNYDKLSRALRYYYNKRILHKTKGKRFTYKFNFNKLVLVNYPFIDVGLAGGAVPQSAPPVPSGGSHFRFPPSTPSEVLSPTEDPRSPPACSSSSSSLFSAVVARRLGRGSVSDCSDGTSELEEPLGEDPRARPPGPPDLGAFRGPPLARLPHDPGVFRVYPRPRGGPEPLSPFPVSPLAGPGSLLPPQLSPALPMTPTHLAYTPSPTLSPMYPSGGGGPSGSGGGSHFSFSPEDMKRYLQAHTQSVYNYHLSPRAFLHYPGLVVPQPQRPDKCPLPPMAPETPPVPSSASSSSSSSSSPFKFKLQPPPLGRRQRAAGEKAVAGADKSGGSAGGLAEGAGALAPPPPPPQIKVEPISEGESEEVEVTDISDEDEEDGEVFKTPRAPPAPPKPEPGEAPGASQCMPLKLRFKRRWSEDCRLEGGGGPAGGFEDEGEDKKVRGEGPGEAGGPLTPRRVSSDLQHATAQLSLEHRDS
Procedure, shortened: as §1

ETS2 = biological target: T7, ETS2 (Homo sapiens, UniProt P15036 1-469)
T7 sequence: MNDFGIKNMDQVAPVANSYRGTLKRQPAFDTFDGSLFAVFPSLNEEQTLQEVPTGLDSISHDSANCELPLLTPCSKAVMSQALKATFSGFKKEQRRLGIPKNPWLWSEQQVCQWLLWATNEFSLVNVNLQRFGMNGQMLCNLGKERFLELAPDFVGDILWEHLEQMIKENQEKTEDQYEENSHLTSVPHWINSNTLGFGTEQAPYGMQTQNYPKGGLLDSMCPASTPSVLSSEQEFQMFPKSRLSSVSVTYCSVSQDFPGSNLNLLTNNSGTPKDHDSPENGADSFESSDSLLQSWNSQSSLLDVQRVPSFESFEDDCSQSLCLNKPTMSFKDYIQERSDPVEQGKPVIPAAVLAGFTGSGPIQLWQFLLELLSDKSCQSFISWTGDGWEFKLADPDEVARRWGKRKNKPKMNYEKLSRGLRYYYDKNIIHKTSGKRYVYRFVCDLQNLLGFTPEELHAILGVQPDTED
Procedure, shortened: as §1

ETV7 = biological target: T8, ETV7 (Homo sapiens, UniProt Q9Y603 1-341)
T8 sequence: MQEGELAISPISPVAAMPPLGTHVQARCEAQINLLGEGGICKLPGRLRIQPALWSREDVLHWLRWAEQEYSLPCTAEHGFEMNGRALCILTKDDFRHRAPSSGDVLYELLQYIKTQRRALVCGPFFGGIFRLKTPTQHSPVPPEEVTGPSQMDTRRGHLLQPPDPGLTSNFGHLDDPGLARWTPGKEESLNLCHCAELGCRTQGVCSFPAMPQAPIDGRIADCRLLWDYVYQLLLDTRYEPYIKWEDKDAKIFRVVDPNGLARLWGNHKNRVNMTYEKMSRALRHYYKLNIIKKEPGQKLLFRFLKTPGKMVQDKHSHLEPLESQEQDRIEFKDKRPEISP
Procedure, shortened: as §1

ELF5 = biological target: T9, ELF5 (Homo sapiens, UniProt Q9UKW6-2 1-255)
T9 sequence: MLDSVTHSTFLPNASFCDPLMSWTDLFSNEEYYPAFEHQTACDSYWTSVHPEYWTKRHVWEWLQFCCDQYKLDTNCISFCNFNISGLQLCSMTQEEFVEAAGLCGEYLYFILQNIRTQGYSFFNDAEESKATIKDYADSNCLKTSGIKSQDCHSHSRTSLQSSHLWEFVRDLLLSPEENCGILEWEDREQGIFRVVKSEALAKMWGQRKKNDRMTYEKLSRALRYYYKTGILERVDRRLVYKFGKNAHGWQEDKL
Procedure, shortened: as §1

ETV3 = biological target: T10, ETV3 (Homo sapiens, UniProt P41162-2 1-143)
T10 sequence: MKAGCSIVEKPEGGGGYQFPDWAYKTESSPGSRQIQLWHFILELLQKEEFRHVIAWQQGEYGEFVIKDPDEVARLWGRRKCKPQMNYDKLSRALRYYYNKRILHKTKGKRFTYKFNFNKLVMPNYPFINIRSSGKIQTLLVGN
Procedure, shortened: as §1

ETV6 = ETV6 (Homo sapiens, UniProt P41212 1-452)
Procedure, shortened: as §1

Chain of ETV5 (P41161 whole entry): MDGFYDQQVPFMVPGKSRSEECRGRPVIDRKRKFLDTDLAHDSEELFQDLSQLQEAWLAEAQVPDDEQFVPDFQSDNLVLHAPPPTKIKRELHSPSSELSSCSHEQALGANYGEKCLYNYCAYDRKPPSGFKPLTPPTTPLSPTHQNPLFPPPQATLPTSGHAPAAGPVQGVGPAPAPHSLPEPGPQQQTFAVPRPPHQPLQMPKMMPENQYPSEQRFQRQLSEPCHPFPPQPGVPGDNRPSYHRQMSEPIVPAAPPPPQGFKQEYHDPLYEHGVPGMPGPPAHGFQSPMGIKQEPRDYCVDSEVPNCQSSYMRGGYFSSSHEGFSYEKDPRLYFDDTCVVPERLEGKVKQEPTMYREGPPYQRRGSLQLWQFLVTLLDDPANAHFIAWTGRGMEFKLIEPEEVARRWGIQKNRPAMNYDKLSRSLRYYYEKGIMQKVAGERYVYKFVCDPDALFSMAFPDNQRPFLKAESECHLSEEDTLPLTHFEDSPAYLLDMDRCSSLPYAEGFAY
Chain of ELF4 (Q99607 whole entry): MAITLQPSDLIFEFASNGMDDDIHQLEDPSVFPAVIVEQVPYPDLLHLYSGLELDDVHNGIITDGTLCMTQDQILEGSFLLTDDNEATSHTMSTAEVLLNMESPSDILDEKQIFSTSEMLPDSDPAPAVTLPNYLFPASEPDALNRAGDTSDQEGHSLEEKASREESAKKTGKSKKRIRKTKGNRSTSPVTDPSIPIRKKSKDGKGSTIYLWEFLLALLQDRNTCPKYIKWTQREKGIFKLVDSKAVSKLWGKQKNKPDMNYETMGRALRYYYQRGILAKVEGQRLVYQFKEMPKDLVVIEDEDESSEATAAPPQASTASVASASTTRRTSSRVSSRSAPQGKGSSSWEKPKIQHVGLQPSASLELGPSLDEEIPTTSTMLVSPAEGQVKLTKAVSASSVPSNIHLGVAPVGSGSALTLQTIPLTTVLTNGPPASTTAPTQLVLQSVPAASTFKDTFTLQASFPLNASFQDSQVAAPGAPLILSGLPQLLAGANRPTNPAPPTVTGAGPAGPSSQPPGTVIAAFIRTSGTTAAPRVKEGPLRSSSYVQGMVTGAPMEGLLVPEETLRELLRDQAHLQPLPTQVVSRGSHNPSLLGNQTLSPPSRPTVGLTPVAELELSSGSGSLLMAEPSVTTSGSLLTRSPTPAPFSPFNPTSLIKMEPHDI
Chain of ETV6 (P41212 whole entry): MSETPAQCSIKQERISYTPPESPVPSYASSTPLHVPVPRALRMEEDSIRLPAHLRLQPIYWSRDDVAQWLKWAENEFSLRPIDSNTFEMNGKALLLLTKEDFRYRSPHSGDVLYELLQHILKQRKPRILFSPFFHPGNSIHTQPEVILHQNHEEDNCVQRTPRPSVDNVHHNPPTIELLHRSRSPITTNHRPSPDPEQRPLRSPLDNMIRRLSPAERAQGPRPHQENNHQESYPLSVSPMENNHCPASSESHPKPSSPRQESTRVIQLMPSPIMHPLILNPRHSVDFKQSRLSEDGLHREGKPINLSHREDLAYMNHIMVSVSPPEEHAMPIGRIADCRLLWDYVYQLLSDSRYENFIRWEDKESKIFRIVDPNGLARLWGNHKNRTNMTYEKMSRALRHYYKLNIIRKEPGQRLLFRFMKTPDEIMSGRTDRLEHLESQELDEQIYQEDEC
Chain of ETV1 (P50549 whole entry): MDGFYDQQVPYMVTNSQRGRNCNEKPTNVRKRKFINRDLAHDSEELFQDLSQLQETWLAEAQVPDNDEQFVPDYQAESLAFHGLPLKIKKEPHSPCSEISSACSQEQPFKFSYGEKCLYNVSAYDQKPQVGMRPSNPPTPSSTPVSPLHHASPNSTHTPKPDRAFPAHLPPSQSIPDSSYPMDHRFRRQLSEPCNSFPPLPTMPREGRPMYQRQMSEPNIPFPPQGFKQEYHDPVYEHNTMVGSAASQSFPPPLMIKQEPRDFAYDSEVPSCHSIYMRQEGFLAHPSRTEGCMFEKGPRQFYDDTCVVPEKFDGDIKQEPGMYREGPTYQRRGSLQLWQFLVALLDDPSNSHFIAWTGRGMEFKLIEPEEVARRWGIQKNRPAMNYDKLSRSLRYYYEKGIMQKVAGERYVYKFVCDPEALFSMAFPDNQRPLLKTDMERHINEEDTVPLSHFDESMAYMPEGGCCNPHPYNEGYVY

| Sequence | binding signal (FEV) | binding signal (ETV5) | binding signal (SPIC) | binding signal (ELF4) | binding signal (ELK4) | binding signal (ETV2) | binding signal (ELF3) | binding signal (ETV1) | binding signal (ERF) | binding signal (ETS2) | binding signal (ETV7) | binding signal (ELF5) | binding signal (ETV3) | binding signal (ETV6) |
| --- | --- | --- | --- | --- | --- | --- | --- | --- | --- | --- | --- | --- | --- | --- |
| CAACAA | 1.05 fold enrichment (6-mer frequency, TF over GST control) | 1.02 fold enrichment (6-mer frequency, TF over GST control) | 1.06 fold enrichment (6-mer frequency, TF over GST control) | 1.13 fold enrichment (6-mer frequency, TF over GST control) | 1.02 fold enrichment (6-mer frequency, TF over GST control) | 1.08 fold enrichment (6-mer frequency, TF over GST control) | 1.2 fold enrichment (6-mer frequency, TF over GST control) | 1.05 fold enrichment (6-mer frequency, TF over GST control) | 1.05 fold enrichment (6-mer frequency, TF over GST control) | 1.08 fold enrichment (6-mer frequency, TF over GST control) | 1.02 fold enrichment (6-mer frequency, TF over GST control) | 1.03 fold enrichment (6-mer frequency, TF over GST control) | 1.08 fold enrichment (6-mer frequency, TF over GST control) | 1.01 fold enrichment (6-mer frequency, TF over GST control) |
| GGCCCT | – | 1.04 fold enrichment (6-mer frequency, TF over GST control) | 1.11 fold enrichment (6-mer frequency, TF over GST control) | 1.06 fold enrichment (6-mer frequency, TF over GST control) | 1.06 fold enrichment (6-mer frequency, TF over GST control) | 1.14 fold enrichment (6-mer frequency, TF over GST control) | 1.11 fold enrichment (6-mer frequency, TF over GST control) | – | 1.02 fold enrichment (6-mer frequency, TF over GST control) | – | 1.03 fold enrichment (6-mer frequency, TF over GST control) | – | 1.03 fold enrichment (6-mer frequency, TF over GST control) | – |
| GCAATG | 1.08 fold enrichment (6-mer frequency, TF over GST control) | 1.09 fold enrichment (6-mer frequency, TF over GST control) | 1.08 fold enrichment (6-mer frequency, TF over GST control) | 1.04 fold enrichment (6-mer frequency, TF over GST control) | 1.13 fold enrichment (6-mer frequency, TF over GST control) | 1.07 fold enrichment (6-mer frequency, TF over GST control) | 1.17 fold enrichment (6-mer frequency, TF over GST control) | 1.06 fold enrichment (6-mer frequency, TF over GST control) | 1.02 fold enrichment (6-mer frequency, TF over GST control) | – | 1.14 fold enrichment (6-mer frequency, TF over GST control) | – | 1.03 fold enrichment (6-mer frequency, TF over GST control) | 1.12 fold enrichment (6-mer frequency, TF over GST control) |
